# Rows were chosen to be rich in hits. Some 19% of all compounds tested hit in one or more screens of this group.
# HT1080NT lethal: kills 2HG-producing HT-1080-NT fibrosarcoma cells. hit rate 1.6% among 360,000. HT-1080-NT fibrosarcoma viability, CellTiter-Glo ATP luminescence, 48 h. Potency, µM (doses to about 46.1 µM), inactives show top-dose activity, negative = less viability, most hits filed as cytotoxic;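 note: NT is the 2HG producing partner of a matched IDH1 knockdown line; potency is the fitted concentration of half-maximal effect; 0% = DMSO-treated cells and -100% = media-only wells without cells; nearly all actives have a fitted effect of over 55% in size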
#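 Viability by CellTiter-Glo luminescence after 48 h compound exposure at 37C of HT-1080-NT cells (750/well, RPMI, 5% FBS). % activity scaled between DMSO wells and medium-only wells, then curve-fitted and categorized by curve class.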
# HT1080 IDH1KD tx: kills HT-1080 cells with IDH1 knockdown; HT-1080 IDH1 knockdown viability, ATP luminescence, 48 h; Potency, µM (highest dose often 46.1 µM), without a hit: top-dose activity, negative = toxicity, actives largely listed as cytotoxic; hit rate 2% among 360,000;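 note: potency is the fitted concentration of half-maximal effect; 0% = DMSO wells and -100% = cell-free medium wells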
#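 IDH1KD HT-1080 cells, 750/well, RPMI + 5% FBS; compound pinned after 2 h settling; 48 h, 37 °C; CellTiter-Glo luminescence; % activity normalised to DMSO and no-cell wells; curves fitted, classed by r2 and efficacy.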
# IL-1B inflam inh: blocks inflammasome-driven IL-1 beta release. THP-1 LPS/ATP IL-1B secretion, AlphaLISA, 16 h; hits give low values. activity change, % at 57.5 µM. hit rate 4.7% among 360,000. AID 743279; in the data active = activity change below about -50%; inconclusive = mostly about -30% to -49%
#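 Secreted IL-1B measured by AlphaLISA bead assay after 16 h compound exposure of THP-1 cells; compounds (final up to 57.5 uM) added 1 h before LPS (250 ng/mL) and ATP (1.25 mM) stimulation; lower signal means less secretion.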
# TDP1 cell noCPT: qHTS for Inhibitors of human tyrosyl-DNA phosphodiesterase 1 (TDP1): qHTS in cells in absence of CPT. DT40 Tdp1-/- hTDP1 cells, no CPT, ATP luminescence, 48 h. Potency, µM (titrated, usually from 46.2 µM), for the others: at the top dose activity change, negative = growth inhibition, usual class: inhibitors. hit rate 15% among 420,000; note: potency is the fitted concentration of half-maximal effect; nearly all actives have a fitted effect of over 55% in size
#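 A cellular qHTS used chicken DT40 cells lacking endogenous Tdp1 but carrying stably transfected human TDP1. Compounds were applied without camptothecin, and cell growth kinetics were judged by ATP-dependent luminescence after ≥48 hr.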
# TDP1 cell CPT: DT40-hTDP1 cell growth loss with CPT; Potency, µM (doses to about 46.2 µM), inactives show at the top dose activity change, negative = growth inhibition, hits mostly inhibitors; hit rate 12% among 420,000; AID 686979; chicken DT40 Tdp1-/-;hTDP1 cells + 20 nM CPT, ATP luminescence, 48 h; note: potency is the fitted concentration of half-maximal effect; nearly all actives have a fitted effect of over 55% in size
#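 Cell growth measured by CellTiter-Glo luminescence after a minimum 48 h, 37 C compound exposure with 20 nM CPT in Tdp1-knockout DT40 cells stably expressing hTDP1, seeded 400/well; qHTS titration format.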
# The depositor's hits bear a star; ? = inconclusive; nt = no result shown. Unless noted, calls come from the whole dose curve; as a rule, active = well fitted curve in the direction sought with a large enough effect; inconclusive = small, poorly fitted or top-dose-only effect, or another doubt; inactive = no such curve, though single readings can be large; an effect the other way counts as inactive or inconclusive. Unless noted, % is set by controls: 0 for no effect and ±100 for the full control effect.
SMILES,HT1080NT lethal,HT1080 IDH1KD tx,IL-1B inflam inh,TDP1 cell noCPT,TDP1 cell CPT
CCc1ccccc1NC(=O)CSc1nnc(-c2nonc2NC(C)=O)n1C,nt,nt,nt,?,-27.5%
O=C(N/N=C/c1cc2c(cc1Br)OCO2)c1ccccn1,1.0%,-15.6%,-7.3,?,-8.3%
CCc1ccccc1NC(=O)C1CCN(C(=O)N2CCOc3ccccc32)CC1,8.3%,-1.8%,8.8,20.6µM*,?
Cc1ccc(C)c(Cn2nnc3c(=O)[nH]c(C4CCCN(C(=O)c5ccco5)C4)nc32)c1 (stereo unspecified),3.0%,-13.4%,21.0,?,?
CCOC(=O)[C@H]1[C@H]2COc3ccc(Br)cc3[C@@H]2N2C(=O)N(c3ccc(F)cc3)C(=O)[C@@]12C,-9.7%,-3.4%,30.2,?,18.4µM*
Cc1ccc(-c2n[nH]c(=S)c3ccccc23)cc1,8.5%,-0.9%,27.4,?,?
COc1ccc(-c2ccc(-c3cc(=O)oc4cc(OC)c(OC)c(OC)c34)cc2)cc1OC,-4.4%,-12.0%,16.6,14.6µM*,18.4µM*
CCOc1ccc(N=Cc2ccc3ccccc3c2)cc1,0.7%,10.1%,-8.8,-18.8%,-15.3%
COc1ccccc1Cc1c(-c2ccc(C#N)cc2)nc2ccc(Br)cn12,-16.0%,-17.4%,-24.0,16.4µM*,20.6µM*
COc1cccc(CN2CCN(c3ncccn3)CC2)c1OC,8.8%,7.5%,15.7,1.3%,-21.3%
COc1cc(-c2cc(N)n(S(=O)(=O)c3ccc(F)cc3)n2)cc(OC)c1OC,-26.3%,-19.8%,0.2,18.4µM*,16.4µM*
COC(=O)c1cc(NC(=O)[C@H](CCS(C)(=O)=O)N2Cc3ccccc3C2=O)cc(C(=O)OC)c1,nt,nt,nt,1.7%,-19.7%
Cc1ccc(CS(=O)(=O)c2ncn[nH]2)cc1,0.0%,13.6%,-5.5,4.7%,13.5%
CCN1C(=O)c2ccccc2Sc2ccc(C(=O)NCCN3CCOCC3)cc21,3.5%,5.2%,7.7,8.0%,11.6%
CN(CC(=O)Nc1cccc(F)c1)C(=O)c1ccc(N2CCCCC2)c([N+](=O)[O-])c1,?,-3.7%,-26.7,14.6µM*,16.4µM*
COc1ccc(/C=N/Nc2nnc(Cc3ccc(OC)c(OC)c3)c(=O)[nH]2)cc1,-29.2%,-22.6%,9.4,16.4µM*,25.9µM*
O=S(=O)(Cc1ccc(Cl)cc1)NCc1ccc2c(c1)OCO2,-4.9%,-8.5%,6.9,-12.7%,-13.6%
COc1cccc(OC(=O)CSc2nnc(-c3ccccc3OC)o2)c1,nt,nt,nt,0.1%,0.9%
COc1ccc(-c2cn(-c3ccc(C)c(C)c3)c(=S)[nH]2)cc1OC,-3.6%,-1.4%,-16.3,16.4µM*,-23.2%
CCC(c1nnnn1C1CCCC1)N(Cc1cccs1)Cc1cc2cc(C)ccc2[nH]c1=O (stereo unspecified),6.4%,0.0%,-53.9*,20.6µM*,18.4µM*
Cc1c(O)ccc(C(=O)CN2CCN(Cc3ccccc3)CC2)c1O,-1.3%,-0.4%,3.4,-8.6%,-12.2%
COc1ccc(S(=O)(=O)N(CC(=O)NCc2cccnc2)c2ccc(C)cc2)cc1OC,16.8%,6.0%,9.2,-29.8%,-6.3%
N#C/C(=C/c1cccnc1)c1ccccc1,16.2%,13.1%,-13.3,-10.0%,4.5%
COc1ccc2[nH]cc(CCN=C3SCC(=O)N3C)c2c1,24.2%,14.6%,?,-10.5%,-10.7%
COCCCN=C1NN=C(c2cc(C)n(-c3ccccc3F)c2C)CS1,?,?,16.7,8.2µM*,16.4µM*

# Compound activity: PubChem BioAssay, National Center for Advancing Translational Sciences (NCATS)
